For 5 compounds, composite z-score and z-score results are on record in PubChem BioAssay.

Assay [1] is described as follows: small molecules captured by biotinylated probe aFSTL3 – biochemical, small-molecule microarray, fluorescence 635/667, stem cell growth factor project, primary screen (AID 1064).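 Also: measures binding of the biotinylated anti-FSTL3 antibody to printed compounds.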 Conditions: higher = more signal.
Assay [2] is described as follows: binders from COS7 lysate, DM2A8 probe, primary screen, torsin A project, cell lysate, small-molecule microarray, fluorescence 635/667 (AID 1065). The following applies: higher = more signal, COS7 lysate expressing mutant human TOR1A.
The nature of assay [3]: small molecules captured by biotinylated probe aFGF2 – biochemical, small-molecule microarray, fluorescence 635/667, stem cell growth factor project, primary screen (AID 1067).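 Also: measures binding of biotinylated aFGF2 protein to printed compounds on slides; z-score merges feature fluorescence and signal-to-noise across triplicate slides.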 The following applies: higher = more signal.
Assay [4] is described as follows: small molecules captured by biotinylated probe aFGF10 – biochemical, small-molecule microarray, fluorescence 635/667, stem cell growth factor project, primary screen (AID 1071).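 Also: score merges 667 nm spot intensity and signal to noise from triplicate slides.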 Conditions: higher = more signal.
Assay [5] deals with Neurogenic locus notch homolog protein 2 (Homo sapiens) (UniProt Q04721). The experiment in a line: small molecules binding Notch2 protein – biochemical, small-molecule microarray, 635 nm fluorescence, stem cell growth factors, primary screen (AID 1073). Conditions: higher = more signal.
The target of assay [6] is Pro-neuregulin-1, membrane-bound isoform (Homo sapiens) (UniProt Q02297). The experiment in a line: small molecules binding neuregulin-1 protein – biochemical, small-molecule microarray, fluorescence 635/667, psychiatric disease protein project, primary screen (AID 1075).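 Also: score combines 667 nm spot fluorescence with signal to noise.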 The following applies: NRG1 binding, 635 nm fluorescence, higher = more signal.
Pro-neuregulin-1, membrane-bound isoform (Homo sapiens), sequence (Q02297 whole entry, looked up, the tested form may be a part, canonical isoform): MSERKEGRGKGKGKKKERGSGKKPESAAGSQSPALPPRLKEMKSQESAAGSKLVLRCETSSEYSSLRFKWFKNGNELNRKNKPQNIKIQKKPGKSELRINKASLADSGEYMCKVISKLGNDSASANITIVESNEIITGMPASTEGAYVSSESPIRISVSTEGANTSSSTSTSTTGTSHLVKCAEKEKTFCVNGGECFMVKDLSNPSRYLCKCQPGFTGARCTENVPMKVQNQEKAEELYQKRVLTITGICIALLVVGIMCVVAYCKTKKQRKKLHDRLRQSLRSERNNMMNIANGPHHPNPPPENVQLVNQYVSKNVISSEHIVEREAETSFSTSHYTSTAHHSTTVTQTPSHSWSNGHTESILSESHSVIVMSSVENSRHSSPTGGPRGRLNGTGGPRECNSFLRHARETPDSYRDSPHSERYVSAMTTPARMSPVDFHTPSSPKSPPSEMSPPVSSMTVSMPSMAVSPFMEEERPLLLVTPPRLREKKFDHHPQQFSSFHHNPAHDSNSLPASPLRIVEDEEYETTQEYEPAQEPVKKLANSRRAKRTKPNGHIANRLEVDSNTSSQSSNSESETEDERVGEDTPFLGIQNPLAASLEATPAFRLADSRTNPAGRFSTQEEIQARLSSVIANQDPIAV
For assay [7], the system named is Neuregulin-1 EGF-like domain. Kind of assay: small molecules binding NRG1 EGF domain – biochemical, small-molecule microarray, 635 nm fluorescence, primary screen (AID 1081).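 Also: binding of the protein to compounds printed on small-molecule microarray slides.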 The following applies: higher = more signal.
The nature of assay [8]: FRG1 expression reporter modulators in myotubes – cell-based, C2C12 myotubes, firefly/Renilla luciferase, luminescence, FRG1 inhibition for FSHD, primary screen (AID 1084). Conditions: FRG1 promoter luciferase, higher = more signal, called active from +8 up or from −8 down.
Assay [9] can be described thus: small molecules captured by biotinylated probe aFST – biochemical, small-molecule microarray, fluorescence 635/667, stem cell growth factor project, primary screen (AID 1086).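 Also: score merges 667 nm fluorescence with signal-to-noise of each printed compound spot.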 The following applies: higher = more signal.
Assay [10] is described as follows: binders of probe aHhip on microarray, primary screen, stem cell growth factor project, biochemical, small-molecule microarray, fluorescence 635/667 (AID 1087).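 Also: score merges spot fluorescence at 667nm with spot signal to noise ratio.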 The following applies: higher = more signal.
The subject of assay [11] is PRMT1 (protein arginine N-methyltransferase 1). The experiment in a line: small molecules binding arginine methyltransferase PRMT1 – biochemical, small-molecule microarray, 635 nm fluorescence, primary screen (AID 1088).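 Also: binding of Prmt1 protein to compounds spotted on small-molecule microarray slides.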 Conditions: higher = more signal.
Assay [12] is described as follows: growth effects on S. cerevisiae YJM789 – YJM789 clinical isolate, OD600, 24 h, basal, primary screen (AID 1089).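 Also: growth of clinical yeast isolate S. cerevisiae YJM 789 seeded 1000 cells per well; test concentration not given here.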 The following applies: higher = more signal, called active from +8 up or from −8 down.
The nature of assay [13]: S. pombe growth modifiers, basal conditions – strain 972, OD600, 24 h, no modulator, primary screen (AID 1090).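 Also: basal condition with compound alone and no growth modifier present; test concentration not given here.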 The following applies: S. pombe 972 growth, higher = more signal, called active from +8 up or from −8 down.
Assay [14] can be described thus: budding yeast growth modifiers under rapamycin – strain BY4716, OD600, 96 h, primary screen (AID 1091). Also: test concentration not given here. The following applies: S. cerevisiae BY4716 + rapamycin, higher = more signal, called active from +8 up or from −8 down.
Assay [15] has as its target Torsin-1A-interacting protein 2 (Homo sapiens) (UniProt Q8NFQ8). The experiment in a line: small molecules binding lysate-expressed LULL1 – cell lysate, human LULL1 lysate, 635/667 nm fluorescence, primary screen (AID 1092).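 Also: score merges per-feature 667 nm fluorescence with signal-to-noise.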 Conditions: small-molecule microarray, hLULL1 lysate binding, 635 nm fluorescence; higher = more signal.
Assay [16] can be described thus: optical density change of DRC41 E. coli – strain DRC41, OD650, 24 h, E. coli filamentation project, primary screen (AID 1093).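 Also: MC1000 strain lacking acrAB efflux and sulA so SOS filamentation is blocked; test concentration not given here.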 Conditions: E. coli DRC41 growth, higher = more signal, called active from +8 up or from −8 down.
Assay [17] can be described thus: probe aLefty2 binding to arrayed compounds – biochemical, biotinylated probe, 635/667 nm fluorescence, primary screen (AID 1094).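 Also: score merges spot fluorescence near 667 nm with spot signal-to-noise ratio.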 The following applies: small-molecule microarray, higher = more signal.
The subject of assay [18] is Noggin (protein binding on small-molecule microarray). The experiment in a line: small molecules binding Noggin protein – biochemical, 635/667 nm fluorescence, primary screen (AID 1095).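 Also: score merges 667 nm feature fluorescence with signal to noise over triplicate slides.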 Conditions: 635 nm fluorescence, higher = more signal.
Assay [19] deals with Neurogenic locus notch homolog protein 3 (Homo sapiens) (UniProt Q9UM47). Kind of assay: small molecules binding NOTCH3 protein – biochemical, 635/667 nm fluorescence, primary screen (AID 1096). The following applies: small-molecule microarray, 635 nm fluorescence, higher = more signal.
Neurogenic locus notch homolog protein 3 (Homo sapiens), sequence (Q9UM47 whole entry, looked up): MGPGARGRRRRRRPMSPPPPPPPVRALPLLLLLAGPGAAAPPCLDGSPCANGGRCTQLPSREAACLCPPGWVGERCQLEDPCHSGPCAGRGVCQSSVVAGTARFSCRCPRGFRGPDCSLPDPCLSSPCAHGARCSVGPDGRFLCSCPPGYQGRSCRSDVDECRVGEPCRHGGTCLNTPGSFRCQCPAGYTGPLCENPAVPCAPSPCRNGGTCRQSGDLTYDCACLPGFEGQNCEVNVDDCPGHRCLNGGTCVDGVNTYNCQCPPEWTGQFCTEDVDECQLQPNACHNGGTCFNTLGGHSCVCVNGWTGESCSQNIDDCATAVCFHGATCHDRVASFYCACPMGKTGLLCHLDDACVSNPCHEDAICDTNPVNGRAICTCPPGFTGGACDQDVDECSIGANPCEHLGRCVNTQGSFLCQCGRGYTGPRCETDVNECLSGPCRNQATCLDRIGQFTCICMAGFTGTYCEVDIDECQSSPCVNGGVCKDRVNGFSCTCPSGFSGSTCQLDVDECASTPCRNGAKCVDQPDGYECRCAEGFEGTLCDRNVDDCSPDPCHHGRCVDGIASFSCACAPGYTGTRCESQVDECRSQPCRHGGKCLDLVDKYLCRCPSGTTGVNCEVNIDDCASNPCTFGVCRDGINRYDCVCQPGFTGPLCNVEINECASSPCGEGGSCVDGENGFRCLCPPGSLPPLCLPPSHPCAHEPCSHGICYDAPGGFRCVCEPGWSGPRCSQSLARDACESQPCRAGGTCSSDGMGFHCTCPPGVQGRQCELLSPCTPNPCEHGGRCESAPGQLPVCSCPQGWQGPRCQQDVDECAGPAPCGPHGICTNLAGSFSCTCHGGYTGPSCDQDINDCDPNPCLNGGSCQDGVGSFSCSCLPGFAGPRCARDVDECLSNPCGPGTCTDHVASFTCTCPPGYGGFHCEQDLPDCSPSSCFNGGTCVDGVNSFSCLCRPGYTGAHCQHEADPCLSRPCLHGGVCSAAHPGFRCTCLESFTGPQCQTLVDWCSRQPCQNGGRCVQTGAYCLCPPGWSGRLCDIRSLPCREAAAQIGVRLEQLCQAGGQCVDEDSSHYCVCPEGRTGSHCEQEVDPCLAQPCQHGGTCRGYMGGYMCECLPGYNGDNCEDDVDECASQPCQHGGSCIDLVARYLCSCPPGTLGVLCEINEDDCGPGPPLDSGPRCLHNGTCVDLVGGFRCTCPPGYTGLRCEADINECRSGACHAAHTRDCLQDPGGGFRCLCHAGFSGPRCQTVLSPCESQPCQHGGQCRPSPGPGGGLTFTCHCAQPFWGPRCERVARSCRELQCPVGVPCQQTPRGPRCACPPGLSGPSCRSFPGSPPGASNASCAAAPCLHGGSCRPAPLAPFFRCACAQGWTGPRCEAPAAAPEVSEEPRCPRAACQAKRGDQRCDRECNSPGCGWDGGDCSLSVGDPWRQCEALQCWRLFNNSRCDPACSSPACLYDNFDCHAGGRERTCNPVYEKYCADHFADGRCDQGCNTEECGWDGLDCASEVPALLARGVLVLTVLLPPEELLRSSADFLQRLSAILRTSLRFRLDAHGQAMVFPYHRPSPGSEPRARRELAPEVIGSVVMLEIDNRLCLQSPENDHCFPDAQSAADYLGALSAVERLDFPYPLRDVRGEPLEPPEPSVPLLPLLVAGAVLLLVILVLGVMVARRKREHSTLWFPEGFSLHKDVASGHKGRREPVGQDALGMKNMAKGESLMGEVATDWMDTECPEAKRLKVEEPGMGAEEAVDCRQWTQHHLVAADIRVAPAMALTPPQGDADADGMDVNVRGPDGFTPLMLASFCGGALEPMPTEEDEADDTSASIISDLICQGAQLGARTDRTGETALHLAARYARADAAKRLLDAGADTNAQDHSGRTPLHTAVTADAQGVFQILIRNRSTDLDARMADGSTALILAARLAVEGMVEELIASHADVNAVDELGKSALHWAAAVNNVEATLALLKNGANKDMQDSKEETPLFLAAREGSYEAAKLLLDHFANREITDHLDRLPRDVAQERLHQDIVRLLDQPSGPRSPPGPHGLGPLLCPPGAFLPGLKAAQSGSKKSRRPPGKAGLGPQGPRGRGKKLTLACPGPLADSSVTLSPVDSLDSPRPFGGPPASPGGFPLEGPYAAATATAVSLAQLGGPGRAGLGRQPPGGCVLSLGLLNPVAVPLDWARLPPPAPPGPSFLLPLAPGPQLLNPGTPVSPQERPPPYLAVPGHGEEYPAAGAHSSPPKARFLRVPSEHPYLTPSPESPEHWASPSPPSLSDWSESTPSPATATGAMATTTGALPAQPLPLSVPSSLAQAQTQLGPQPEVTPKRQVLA
The nature of assay [20]: probe aEGFR binding to arrayed compounds – biochemical, biotinylated probe, 635/667 nm fluorescence, primary screen (AID 1097).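 Also: probe is a biotinylated anti-EGFR antibody binding compounds printed on slides; score combines fluorescence near 667 nm and signal to noise of each spot.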 Conditions: small-molecule microarray, higher = more signal.

Active and inactive are the calls of the source.

Torsin-1A-interacting protein 2 (Homo sapiens), sequence (Q8NFQ8 whole entry, looked up): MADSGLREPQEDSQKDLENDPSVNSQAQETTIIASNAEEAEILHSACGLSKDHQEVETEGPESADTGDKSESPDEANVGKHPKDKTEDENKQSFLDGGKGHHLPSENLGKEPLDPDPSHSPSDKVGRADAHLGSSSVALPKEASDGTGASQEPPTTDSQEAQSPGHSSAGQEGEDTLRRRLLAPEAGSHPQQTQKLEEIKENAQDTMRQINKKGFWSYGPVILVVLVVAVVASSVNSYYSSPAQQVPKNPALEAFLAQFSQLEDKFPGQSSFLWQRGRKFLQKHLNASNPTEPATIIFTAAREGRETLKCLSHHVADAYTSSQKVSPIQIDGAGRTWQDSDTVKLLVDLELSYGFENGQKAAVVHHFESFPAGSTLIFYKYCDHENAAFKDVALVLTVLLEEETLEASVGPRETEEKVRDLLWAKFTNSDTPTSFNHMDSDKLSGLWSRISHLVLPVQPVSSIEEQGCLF

Regarding `C=CCN1C(=O)[C@@]2(O[C@@H](CCO)[C@H]([Si](C)(C)c3ccc(OC)cc3)[C@H]2C)c2cc(N(C=O)c3ccccc3)ccc21`, the composite z-score in assay [1] is 0.156; in [2], 0.24; in assay [3] it was -0.125; in assay [4], 0.461; in [5], 0.555; in assay [6] it was 0.657. Besides, the composite z-score was found to be 0.904 in assay [7]; 0.143 in [9]; 0.154 in assay [10]; 1.11 in assay [11]; 0.586 in assay [15]; 0.0183 in assay [17]. In addition, the composite z-score is 0.366 in assay [18], 0.259 in assay [19] and -0.0304 in assay [20]. In addition, the z-score is -1.06 (inactive) in assay [8]; 0.551 (inactive) in [12]; -0.67 (inactive) in assay [13]; 21 (active) in assay [14]; 1.85 (inactive) in assay [16].

With `COCCOC(=O)N1C(=O)[C@@]2(c3ccccc31)[C@H](C(=O)Nc1nc3ccccc3s1)[C@H]1C(=O)O[C@H](c3ccccc3)[C@H](c3ccccc3)N1[C@@H]2c1ccc(O)cc1`, the composite z-score in [1] turned out to be 0.0605; in assay [2], 0.202; in assay [3] it was 0.074; in assay [4], 0.823; in [5] it was 1.44; in [6], 0.57. Moreover, the composite z-score in assay [7] came out at 1.28; in assay [9], 0.442; in assay [10], 0.0302; in assay [11], 1.53; in assay [15], 1.76; in assay [17] it was 0.219. The composite z-score in assay [18] stood at 0.565; in assay [19], 1.1; in [20], 0.254. The z-score in assay [8] is 2.8 (inactive); in assay [12], 3.43 (inactive); in [13] it was 1.8 (inactive); in assay [14], 8.35 (active); in assay [16] it was 2.9 (inactive).

As for `C=CCN1C(=O)[C@@]2(O[C@@H](CCO)[C@H]([Si](C)(C)c3ccc(OC)cc3)[C@H]2C)c2cc(N3C(=O)c4cccc5cccc3c45)ccc21`, the composite z-score was -0.149 in assay [1]; 0.0485 in [2]; -0.113 in assay [3]; 0.349 in [4]; 0.24 in [5]; 0.769 in assay [6]. Also, the composite z-score in assay [7] was 0.876; in [9], -0.169; in assay [10] it was -0.0994; in assay [11], 1.18; in assay [15], 1.15; in assay [17], -0.156. Besides, the composite z-score was -0.106 in [18], -0.0485 in [19] and -0.147 in [20]. Moreover, the z-score in [8] was -1.42 (inactive); in [12], 2.89 (inactive); in assay [13], 1.89 (inactive); in assay [14] it was 36.3 (active); in assay [16], 1.93 (inactive).

With `NC(=O)NCC#Cc1ccc2c(c1)[C@]1(C(=O)N2)[C@H](c2ccc(OCCO)cc2)N2[C@H](c3ccccc3)[C@H](c3ccccc3)OC(=O)[C@H]2[C@@H]1C(=O)Nc1nc2ccccc2s1`, the composite z-score in [1] was 1.02; in [2] it was -0.528; in assay [3], -0.0953; in assay [4], 0.0777; in assay [5], -0.442; in assay [6] it was -0.214. In addition, the composite z-score is -0.748 in [7]; 0.668 in assay [9]; -0.132 in [10]; -0.136 in assay [11]; 0.759 in [15]; 0.289 in assay [17]. Besides, the results for the composite z-score in assay [18], in assay [19] and in [20] were -0.17, -0.0446 and -0.0946, respectively. Further, the z-score in assay [8] was 2.5 (inactive); in assay [12], 2.55 (inactive); in assay [13], 0.766 (inactive); in assay [14], 4.18 (inactive); in [16], 2.26 (inactive).

`C[N+](C)(C)CCCC[C@@H]1NC(=O)[C@H]2C[C@@H](C(=O)NCCCCCN)[C@@H](c3cccc(OCCO)c3)N2C1=O`: the composite z-score in assay [1] was 0.89; in [2], 0.419; in assay [3] it was -0.0164; in assay [4] it was 0.372; in assay [5] it was 0.529; in [6], 2.07. The composite z-score is 0.739 in [7]; 1.69 in [9]; 0.242 in assay [10]; 0.665 in assay [11]; 2.7 in assay [15]; 0.739 in assay [17]. Moreover, the composite z-score in [18] was determined as 0.387; in assay [19] it was 0.526; in assay [20], 0.162. Moreover, the z-score is -0.309 (inactive) in assay [8]; -0.706 (inactive) in assay [12]; -2.62 (inactive) in assay [13]; -0.207 (inactive) in [14]; 2.4 (inactive) in assay [16].
